Data on 61 compounds can be found in PubChem BioAssay AID1456 (Vanderbilt High Throughput Screening Facility, 2008).

Screen size: about 190,000 compounds; about 4,100 (2.2%) were called active.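 How the source made its calls: active means thallium flux slope and its plate-corrected score both differing from the plate sample mean at a set confidence after two filtering rounds, in either direction; inactive means the rest.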 Many of the other results were omitted from the sample, so actives are more common in it than they were.

In the test the target is Solute carrier family 12 member 5 (Homo sapiens) (UniProt Q9H2X9). Description: modulation of human KCC2 ion transport – cell-based, HEK293 KCC2, FluoZin-2 fluorescence, MLSMR, primary screen (AID 1456).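 Further: slope of fluorescence scaled to starting intensity during 10 to 20 s after thallium.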 The conditions noted are these: KCC2 cells, thallium flux FluoZin-2 fluorescence; at 10 µM.
Chain of Solute carrier family 12 member 5 (Homo sapiens) (Q9H2X9 whole entry, looked up): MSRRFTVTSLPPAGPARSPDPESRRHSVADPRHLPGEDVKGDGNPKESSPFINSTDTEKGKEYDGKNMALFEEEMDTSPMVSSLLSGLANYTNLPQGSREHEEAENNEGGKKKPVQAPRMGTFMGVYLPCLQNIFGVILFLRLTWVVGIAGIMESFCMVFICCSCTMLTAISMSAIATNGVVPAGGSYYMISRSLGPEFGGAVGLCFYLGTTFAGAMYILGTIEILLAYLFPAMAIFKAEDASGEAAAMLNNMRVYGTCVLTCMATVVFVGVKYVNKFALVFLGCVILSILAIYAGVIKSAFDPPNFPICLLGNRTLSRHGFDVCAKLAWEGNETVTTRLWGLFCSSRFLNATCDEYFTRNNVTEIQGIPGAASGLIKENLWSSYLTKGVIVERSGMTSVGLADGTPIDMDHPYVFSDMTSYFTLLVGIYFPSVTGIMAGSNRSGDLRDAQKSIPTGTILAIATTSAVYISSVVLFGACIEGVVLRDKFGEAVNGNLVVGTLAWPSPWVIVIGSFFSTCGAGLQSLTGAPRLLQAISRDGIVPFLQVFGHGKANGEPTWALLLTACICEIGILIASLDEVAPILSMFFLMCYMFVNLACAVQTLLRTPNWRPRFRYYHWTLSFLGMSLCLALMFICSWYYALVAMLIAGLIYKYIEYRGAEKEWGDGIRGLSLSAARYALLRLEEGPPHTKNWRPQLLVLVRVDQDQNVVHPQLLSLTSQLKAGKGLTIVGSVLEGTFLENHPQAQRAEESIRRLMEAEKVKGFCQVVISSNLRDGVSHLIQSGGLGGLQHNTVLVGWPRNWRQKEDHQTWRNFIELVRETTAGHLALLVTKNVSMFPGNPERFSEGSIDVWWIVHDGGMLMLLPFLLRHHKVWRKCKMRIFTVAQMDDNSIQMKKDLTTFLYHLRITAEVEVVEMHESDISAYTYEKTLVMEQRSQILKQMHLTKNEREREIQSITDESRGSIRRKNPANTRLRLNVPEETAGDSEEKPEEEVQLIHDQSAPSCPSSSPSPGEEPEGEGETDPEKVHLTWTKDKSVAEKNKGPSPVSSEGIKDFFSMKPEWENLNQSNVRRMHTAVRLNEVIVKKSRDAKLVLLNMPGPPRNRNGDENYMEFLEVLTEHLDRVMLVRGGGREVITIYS
Regarding `COc1ccc(CCNC(=O)C(=O)NCC2CCNCC2)cc1OC`, the B-score of Tl+ flux slope (higher = more flux/activation; lower = inhibition) is 0.52 (inactive). Regarding `COC(=O)c1scc(C)c1NC(=O)CSc1ccc(Cl)cc1`, the B-score of Tl+ flux slope (higher = more flux/activation; lower = inhibition) was -1.21 (inactive). In the case of `COc1ccc(-c2csc(NC3OC(=O)c4ccccc43)n2)cc1` (stereo unspecified), the B-score of Tl+ flux slope (higher = more flux/activation; lower = inhibition) was 0.605 (inactive). With `Cc1ccc(C(=O)NC(=S)Nc2ccccc2C)cc1`, the B-score of Tl+ flux slope (higher = more flux/activation; lower = inhibition) was 26.9 (active). `CCOc1ccc(NC(=O)CN(C)CC(=O)Nc2cccc(Cl)c2C)cc1OCC`: the B-score of Tl+ flux slope (higher = more flux/activation; lower = inhibition) was -5.58 (active). As for `Cc1ccccc1NC(=O)c1ccccc1`, the figure is 0.272 (inactive); as for `CC1CCCC(C)N1CCCNC(=O)c1cc2c(=O)n(C)c3ccccc3c2n1C` (stereo unspecified), -1.27 (inactive).

For `CCC(C)(C)NC(=O)C(c1ccc(O)cc1)N(C(=O)Cn1nnc2ccccc21)c1ccc(NC(C)=O)cc1` (stereo unspecified), the B-score of Tl+ flux slope (higher = more flux/activation; lower = inhibition) was 1.51 (inactive).

For `C=CCNC(=S)NNC(=O)c1ccc(Br)o1`, the B-score of Tl+ flux slope (higher = more flux/activation; lower = inhibition) is 0.645 (inactive). As for `C=CCn1c(=S)sc2c(=O)[nH]c(C)nc21`, the figure is -0.647 (inactive); as for `COC(=O)c1cc2occc2n1Cc1nc(-c2ccccc2C)oc1C`, 0.574 (inactive); as for `O=C(Cn1cnc2ccccc2c1=O)Nc1cccc(S(=O)(=O)N2CCCCC2)c1`, 0.0725 (inactive).

Consider `Cc1cc(C)cc(C(=O)NCC(=O)OCC(=O)N2CCCCC2)c1`, for which the B-score of Tl+ flux slope (higher = more flux/activation; lower = inhibition) is 1.11 (inactive). As for `O=C(CCc1n[nH]c(=O)[nH]c1=O)N/N=C/c1ccc(Br)o1`, the figure is 0.0262 (inactive); as for `Cc1ccc(-n2c(O)c(C=Nc3ccc(S(=O)(=O)Nc4ncccn4)cc3)c3ccccc3c2=O)cc1C`, -0.0402 (inactive); as for `O=C(c1ccc(=O)oc1)N1CCC(C(O)(c2ccccc2)c2ccccc2)CC1`, -0.673 (inactive). As for `CC(C)(C)c1ccc(CCC2OCC(CN3CCOCC3)O2)cc1` (stereo unspecified), the figure is 0.742 (inactive); as for `O=c1c(-c2ccc3c(c2)OCCO3)c(C(F)(F)F)oc2cc(O)cc(O)c12`, -2.89 (active).

Consider `O=C(c1ccc(F)cc1)N1CCC(n2nnc3ccccc32)CC1`, for which the B-score of Tl+ flux slope (higher = more flux/activation; lower = inhibition) was 1.38 (inactive). For the compound `Nc1nnnn1/N=C/c1cc([N+](=O)[O-])ccc1O`, the B-score of Tl+ flux slope (higher = more flux/activation; lower = inhibition) is -0.19 (inactive). As for `O=c1c(-c2ccc(Cl)cc2)[n+]([O-])c2ccccc2n1OCc1nc2ccccc2[nH]1`, the figure is 2.99 (inactive); as for `N#Cc1c(NCCO)ccc([N+](=O)[O-])c1NCCO`, -0.904 (inactive). Regarding `CC(C)Cc1ccc(C(C)C(=N)N)cc1` (stereo unspecified), the B-score of Tl+ flux slope (higher = more flux/activation; lower = inhibition) is 0.737 (inactive). As for `Cc1ccccc1Cn1c2ccccc2c2cnn(CC(=O)NCc3ccco3)c(=O)c21`, the figure is -0.21 (inactive); as for `O=C(Nc1ccc(Cl)cc1)Nc1ccc(C(=O)N2CCOCC2)cc1`, 0.868 (inactive). As for `CCOc1ccccc1C1CC(c2ccc(Cl)cc2)Nc2nc(N)nn21` (stereo unspecified), the figure is -3.62 (active). As for `Cc1ccc(/C=N/NC(=O)CN2CCN(Cc3ccccc3)CC2)s1`, the figure is 0.187 (inactive); as for `Cc1nc(COc2cccc(Cl)c2)sc1C(=O)/C=C/N(C)C`, -0.976 (inactive); as for `CCCc1ccc(OCC(=O)NNC(=S)NC(=O)c2ccco2)cc1`, 28.4 (active). For the compound `CCC(C)Cn1c(O)cc2nn(-c3nc4ccccc4s3)c(=O)c-2c1C` (stereo unspecified), the B-score of Tl+ flux slope (higher = more flux/activation; lower = inhibition) is 5.85 (active). Regarding `CC(C)C(NC(=O)c1ccc(Cl)cc1)C(=O)O` (stereo unspecified), the B-score of Tl+ flux slope (higher = more flux/activation; lower = inhibition) is 1.28 (inactive). Turning to `CCCc1cc(-c2n[nH]c(=S)n2CC)c2ccccc2n1`, the B-score of Tl+ flux slope (higher = more flux/activation; lower = inhibition) was -0.942 (inactive). As for `O=C(NN1C(=O)C2C(C1=O)C1C=CC2C12CC2)c1ccccc1Cl` (stereo unspecified), the B-score of Tl+ flux slope (higher = more flux/activation; lower = inhibition) was 0.716 (inactive). As for `Cn1cc(CCC(=O)NCc2ccc3c(c2)OCO3)c2ccccc21`, the figure is -1.1 (inactive); as for `COc1cc2[nH]c(=S)n(Cc3ccc(F)cc3)c(=O)c2cc1OC`, 0.913 (inactive).

For the compound `CCCCOc1ccc(CON(C(C)=O)C(C)=O)cc1Cl`, the B-score of Tl+ flux slope (higher = more flux/activation; lower = inhibition) was 0.181 (inactive). In the case of `Cn1c(C(=O)NCCc2ccsc2)cc2c(=O)n(C)c3ccccc3c21`, the B-score of Tl+ flux slope (higher = more flux/activation; lower = inhibition) was -3.14 (active). Regarding `Cc1oc2nc(SCC(=O)Nc3ccc(S(N)(=O)=O)cc3)nc(NC(=O)c3ccccc3)c2c1C`, the B-score of Tl+ flux slope (higher = more flux/activation; lower = inhibition) was 6.29 (active). Regarding `CNC(=O)/C(=C\C=C\c1ccccc1)NC(=O)c1ccc([N+](=O)[O-])cc1`, the B-score of Tl+ flux slope (higher = more flux/activation; lower = inhibition) is -6.01 (active).

Consider `O=[N+]([O-])/C=C1\CCCCCN1`, for which the B-score of Tl+ flux slope (higher = more flux/activation; lower = inhibition) is 0.62 (inactive). With `COc1ccc(C)cc1S(=O)(=O)NCCc1ccccc1`, the B-score of Tl+ flux slope (higher = more flux/activation; lower = inhibition) is 0.198 (inactive). For `CC(=O)Nc1ccc(C(=O)/C=C/c2ccc[nH]2)cc1`, the B-score of Tl+ flux slope (higher = more flux/activation; lower = inhibition) is 0.0206 (inactive). As for `Cc1nnc(Nc2ccccc2F)s1`, the figure is -0.881 (inactive). On to `COc1ccc(-c2nc(CS(=O)CC(=O)N3CCc4ccccc4C3)c(C)o2)cc1` (stereo unspecified), for which the B-score of Tl+ flux slope (higher = more flux/activation; lower = inhibition) is -6.3 (active). As for `COc1ccc(OCC(=O)N2CCN(C(=O)COc3ccccc3)CC2)cc1`, the figure is -0.137 (inactive). As for `O=C(COC(=O)c1ccc(S(=O)(=O)Nc2ccccc2)cc1)NCC1CCCO1` (stereo unspecified), the figure is 0.0831 (inactive). As for `Cc1ccc2c(c1)c1ncn(Cc3ccc(F)cc3)c(=O)c1n2C`, the figure is -2.08 (inactive); as for `COc1ccc(N2C(=O)CNC2=S)cc1`, 0.069 (inactive).

Regarding `CSCCC(Nc1nc2ccccc2s1)C(=O)O` (stereo unspecified), the B-score of Tl+ flux slope (higher = more flux/activation; lower = inhibition) is 0.0417 (inactive). As for `O=C(CS(=O)(=O)c1ccc(C(F)(F)F)cn1)NNC(=O)c1ccccc1`, the figure is -0.101 (inactive); as for `CCOC(=O)c1c(NC(=O)C2(C)Cc3ccccc3C(=O)O2)sc2c1CCCC2` (stereo unspecified), 1.05 (inactive). For `COc1ccc(Cl)cc1S(=O)(=O)N1CCC(O)(c2ccc(Cl)cc2)CC1`, the B-score of Tl+ flux slope (higher = more flux/activation; lower = inhibition) was -0.0293 (inactive). Turning to `Cc1csc(NC(=O)CSc2ccc(-c3ccc(F)cc3)nn2)n1`, the B-score of Tl+ flux slope (higher = more flux/activation; lower = inhibition) was -4.45 (inactive). As to `Cc1ccc(N=Cc2c(O)n(-c3nccs3)c(=O)c3ccccc23)c(C)c1`, the B-score of Tl+ flux slope (higher = more flux/activation; lower = inhibition) is -6.91 (active). As for `Nc1nnnn1CC(=O)N/N=C/c1ccc(-c2cccc(Cl)c2)o1`, the figure is -0.38 (inactive); as for `O=C(NCc1cccnc1)c1nc(-c2cccs2)no1`, 0.407 (inactive); as for `CCC(=O)NC(=Nc1nc2ccccc2s1)NC(=O)CC`, 41 (active). Consider `O=c1[nH]c2cccnc2n1-c1ccc([N+](=O)[O-])cc1`, for which the B-score of Tl+ flux slope (higher = more flux/activation; lower = inhibition) is 1.09 (inactive).

On to `C=CCNC(=S)N1CCc2[nH]c3ccccc3c2C1`, for which the B-score of Tl+ flux slope (higher = more flux/activation; lower = inhibition) was -0.783 (inactive).

`Cc1ccc(Cn2c(NC(=O)c3ccco3)nc3ccccc32)cc1`: the B-score of Tl+ flux slope (higher = more flux/activation; lower = inhibition) is 1.11 (inactive).

For the compound `O=C(C[n+]1cc(-c2ccc(Cl)c(Cl)c2)n2c1CCC2)c1cccs1`, the B-score of Tl+ flux slope (higher = more flux/activation; lower = inhibition) was 0.636 (inactive).
